Test results reported in PubChem BioAssay (NCATS).
Some of the results follow. The source made the active and inactive calls. Calls follow the shape of the dose curve; as a rule, active = well fitted inhibition curve with a large enough effect; inconclusive = small, poorly fitted or top-dose-only effect, or another doubt; inactive = no such curve, though single readings can be large or run the other way.

biological target: Vitamin D3 receptor (Homo sapiens) (UniProt P11473); experiment: qHTS for Inhibitors of the vitamin D receptor (VDR): Hit Validation using a Fluorescein Assay (AID 602200); conditions: VDR-coactivator binding, fluorescein fluorescence polarization
Excerpt: The vitamin D receptor (VDR) is a ligand-activated transcription factor and is partially responsible for the regulation of the endocrine system. This includes the transcriptional regulation of genes involved in the production of the parathyroid hormone (PTH) and the regulation of the blood calcium level. High levels of PHT can cause hypercalcemia in the case of primary and tertiary hyperparathyroidism. The VDR-mediated gene regulation, activated by its ligand 1,25-dihydroxyvitamin D3 (1,25-(OH)2D3), is governed by the recruitment of coactivators. Our hypothesis is that small molecules, with the ability to inhibit the interaction between VDR and certain coactivators, are able to selectively modulate VDR-mediated transcription. Our long term objective is the application these VDR-coactivator inhibitors to study the role of VDR-coactivator binding for specific VDR regulated genes. Ultimately, these molecules can be developed into new treatments for hypercalcemic hyperparathyroidism. No small molecule or non-peptide inhibitors are known for the VDR-coactivator interaction.
In a collaboration between the University of Wisconsin, Milwaukee and the NIH Chemical Genomics Center (NCGC) a HTS-compatible enzymatic assay was developed. The assay uses fluorescence polarization as its read-out to measure the inhibition between VDR and coregulator peptide SRC2-3 exerted by small molecules. This assay was used to screen the NIH Molecular Libraries Small Molecule Repository (MLSMR). The HTS assay detects polarization at 665 nm emitted by the Alexa Fluor 647 dye. This validation assay measures polarization of fluorescein emission at 521 nm
NIH Chemical Genomics Center [NCGC]
NIH Molecular Libraries Probe Centers Network [MLPCN]
Assay Submitter (PI): Alexander Arnold, University of Wilwaukee
Four microliter of either 1.5 uM VDR-LBD, 5 uM LG19078, and 5 nM SRC2-3 Fluorescein (all final concentrations) in columns 1, 2, and 5 to 48 or 5 nM SRC2-3 Fluorescein in columns 3 and 4 are dispensed into black medium-binding solid bottom Greiner plates. Both solutions are kept at 4 deg C and protected from light and dispensed using a Kalypsys dispenser. Then 23 nl of compounds and controls are added with Kalypsys pintool. […] Plate is centrifuged at 1000 RPM for 15 seconds to remove any residual bubbles. The plate is then incubate at ambient room temperature for 2 hours. It is then read on the Envision for a fluorescent polarization read-out (Ex 495 nm/Em 520 nm)
Potency is read from the fitted curve at half-maximal effect.

Chain of Vitamin D3 receptor (Homo sapiens) (P11473 whole entry, looked up): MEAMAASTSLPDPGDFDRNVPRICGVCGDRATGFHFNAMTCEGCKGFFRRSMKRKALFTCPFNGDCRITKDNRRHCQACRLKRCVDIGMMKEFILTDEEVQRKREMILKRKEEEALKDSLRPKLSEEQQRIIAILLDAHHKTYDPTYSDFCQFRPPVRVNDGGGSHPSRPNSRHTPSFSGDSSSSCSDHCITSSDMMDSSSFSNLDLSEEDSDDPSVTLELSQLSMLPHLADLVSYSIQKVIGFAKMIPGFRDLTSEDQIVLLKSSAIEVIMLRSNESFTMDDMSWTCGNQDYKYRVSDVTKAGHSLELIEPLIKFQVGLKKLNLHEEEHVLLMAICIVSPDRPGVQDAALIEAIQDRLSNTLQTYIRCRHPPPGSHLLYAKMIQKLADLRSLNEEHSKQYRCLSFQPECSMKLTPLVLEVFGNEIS

Potency, active:
O=C(/C=C/c1ccc(Cl)c([N+](=O)[O-])c1)c1cccnc1 2.51 µM
Cc1ccc(-c2nc3ccccn3c2Nc2c(C)cccc2C)o1 28.2 µM
Cc1ccc(O)c(NC(=O)CCS(=O)(=O)c2nc(-c3ccc4c(c3)OCO4)cc(C(F)(F)F)n2)c1 6.31 µM
COc1ccc(OCc2nnc3n2N=C(c2ccccc2)C(CC(=O)O)S3)cc1 (stereo not given) 1.12 µM
CCCCS(=O)(=O)c1oc(-c2cccs2)nc1S(=O)(=O)c1ccccc1 3.16 µM
O=C(Nc1nc(-c2ccncc2)cs1)C1COc2ccccc2O1 (stereo not given) 3.16 µM
O=C1C=C(c2ccc(Cl)cc2)C(=O)N1Nc1ccccc1 1.78 µM
CC1CCN(C(=S)c2ccc(-c3ccc(Cl)cc3Cl)o2)CC1 25.1 µM
COC(=O)c1sc(-c2ccc(C(C)(C)C)cc2)cc1NC(=O)/C=C/C(=O)O 14.1 µM
Cc1cc(C)nc(S/C=C/C(=O)c2ccccc2)n1 3.55 µM
O=C(Nc1ccccc1)c1nnsc1S(=O)(=O)c1ccc(Cl)cc1 7.08 µM
CC(=O)N(C1=C(Cl)C(=O)c2ccccc2C1=O)c1ccc(C(=O)O)cc1 2.82 µM
C[C@@H](NC(=O)OC(C)(C)C)c1nnc(S(=O)(=O)Cc2ccccc2)o1 17.8 µM
O=c1[nH]c(/C=C\c2cccc(C(F)(F)F)c2)nc(O)c1[N+](=O)[O-] 10 µM
c1ccc2c(C[n+]3csc4ccccc43)cccc2c1 7.08 µM
Cc1cccc(Oc2c([N+](=O)[O-])c(=O)n(C)c3ccccc23)c1 20 µM
CC(=O)N1CC[n+]2c(-c3ccc([N+](=O)[O-])cc3)csc21 3.98 µM
CCOC(=O)c1sc(=S)n2c1[nH]c(=O)c1ccc(C(=O)OC)cc12 6.31 µM
O=C(/C=C/c1ccccc1)c1ccccc1O 14.1 µM
CCOc1ccc(N(Cc2ccccc2)C(=O)c2nc(S(C)(=O)=O)ncc2Cl)cc1 3.55 µM
